Experimental data: PubChem BioAssay AID837 (The Scripps Research Institute Molecular Screening Center, 2007)
The source made the active and inactive calls.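 The calls were made as follows: active = relative FRET score above 0.01, or acceptor fluorescence over 30% below the sample-well median; inactive = the rest.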

biological target: Protein Rev (Human immunodeficiency virus type 1 group M subtype B (isolate WMJ22)) (UniProt P05866); test: disruptors of Rev peptide-RRE RNA complex – biochemical, FRET, acceptor and relative FRET calls, confirmation (AID 837); conditions: Fl-Rev peptide / Cy5-RRE RNA FRET, 1536-well; at 8 µM;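 also: relative FRET combines rise in Cy5 acceptor with fall in fluorescein donor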
Sequence (P05866 whole entry, looked up): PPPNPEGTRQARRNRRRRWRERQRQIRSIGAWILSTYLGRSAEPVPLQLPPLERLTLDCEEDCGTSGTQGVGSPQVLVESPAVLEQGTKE

Structure (SMILES)	outcome
COc1ccc2nc(NC(=O)c3ccc(Br)s3)sc2c1	inactive
CC[n+]1c(/C=C/Nc2ccccc2)oc2ccccc21	active; fluoresces like the donor
COc1ccc(NC(=O)Nc2ccc(N(C)C)cc2)cc1	inactive
CC(=O)c1ccc(NC(=O)c2ccc3nc(-c4ccco4)c(-c4ccco4)nc3c2)cc1	inactive
CCCCOC(=O)Cn1c(=N)n(CCN(CC)CC)c2ccccc21	inactive
c1ccc(COc2ccc(OCCCN3CCCCC3)cc2)cc1	inactive
Cn1nc(SCC(=O)O)sc1=S	inactive
c1coc(CNc2c3c(nc4ccccc24)CCC3)c1	inactive
CCN(CC)CC(O)COCCC12CC3CC(CC(C3)C1)C2 (stereo not given)	inactive
COC(=O)c1c(C(=O)OC)n(CCCN)c2ccc(C)cc12	active
CCN(CC)CCOCCOc1cc(C)c(Cl)c(C)c1	inactive
CN1CCc2c(sc3c2C(=O)NC(c2cn(Cc4ccccc4)c4ccccc24)N3)C1 (stereo not given)	inactive
Cc1ccc2nc(NC(=O)c3ccc(Cl)s3)sc2c1	inactive
Cc1ccc2[nH]c(=O)c3cc(C(=O)NCCN4CCN(C)CC4)sc3c2c1	inactive
CCN1C2=NCCCN2c2cc(C)c(C)cc21	inactive
CCN1CCCC1CNC(=O)c1c(O)c2c([nH]c1=O)CCCC2 (stereo not given)	inactive
CCN(CC)CCCOc1ccc(C)cc1Br	inactive
CC12Cc3ccc4ccccc4c3C=C1C[N+](C)(C)C2 (stereo not given)	inactive
CCOC(=O)c1c(C)n(C)c2ccc(O)c(CN(C)C)c12	active
COc1ccc(C(=O)c2coc3ccc(O)c(CN4CCCC4)c23)cc1	inactive
